ASM inhibitor: Inhibitors of Secretory Acid Sphingomyelinase (S-ASM): qHTS | placental ASM, HMU-PC fluorogenic substrate, 60 min | 340,000 compounds, 0.006% hits | Sphingomyelin phosphodiesterase (Homo sapiens), P17405 | Potency, µM (titrated, usually from 57.5 µM), usual class: inhibitors | AID 504937, 2011
Target sequence (P17405 47-631 limits assumed): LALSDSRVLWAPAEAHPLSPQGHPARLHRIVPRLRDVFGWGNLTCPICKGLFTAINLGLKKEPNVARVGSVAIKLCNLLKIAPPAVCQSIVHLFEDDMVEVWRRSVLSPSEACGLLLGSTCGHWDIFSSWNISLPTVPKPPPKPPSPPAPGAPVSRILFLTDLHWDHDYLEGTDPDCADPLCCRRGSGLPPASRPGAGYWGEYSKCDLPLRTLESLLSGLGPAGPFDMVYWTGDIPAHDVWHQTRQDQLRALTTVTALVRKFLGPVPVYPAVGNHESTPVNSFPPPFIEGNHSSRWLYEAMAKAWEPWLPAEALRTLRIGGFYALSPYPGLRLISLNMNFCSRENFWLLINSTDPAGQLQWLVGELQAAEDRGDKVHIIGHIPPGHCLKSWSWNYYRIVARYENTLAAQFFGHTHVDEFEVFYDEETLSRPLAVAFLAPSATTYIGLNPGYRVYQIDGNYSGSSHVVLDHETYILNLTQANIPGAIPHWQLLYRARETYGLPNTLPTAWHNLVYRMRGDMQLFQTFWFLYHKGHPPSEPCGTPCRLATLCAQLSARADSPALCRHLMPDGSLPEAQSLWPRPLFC
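HMU-PC0 cleavage (9 uM final) by human placental ASM, 60 min at 37 °C following 10 min compound exposure at RT; stopped at pH 10, fluorescence Ex 386/Em 447 nm.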
TGFb inhibitor: qHTS for Inhibitors of TGF-b. AID 588855, 2011. Potency, µM (highest dose often 46.1 µM), most hits filed as inhibitors. 410,000 compounds, 1.2% hits. HepG2 CAGA-GFP TGF-b/SMAD3 reporter, GFP fluorescence, 18 h; TGF-beta stimulated, 500 pg/mL final; note: nearly all actives have a fitted effect of over 65% in size
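Cell-based qHTS in HEPG2 carrying a CAGA-GFP Smad reporter; compounds added before 500 pg/mL final TGF-beta, 18 h incubation at 37 degrees C, GFP fluorescence quantified per cell by imaging cytometry.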
DT40 TDP1 no CPT: qHTS for Inhibitors of human tyrosyl-DNA phosphodiesterase 1 (TDP1): qHTS in cells in absence of CPT; DT40 Tdp1-/- hTDP1 cells, no CPT, ATP luminescence, 48 h; Potency, µM (doses to about 46.2 µM), usual class: inhibitors; 420,000 compounds, 15% hits; note: nearly all actives have a fitted effect of over 55% in size
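Chicken DT40 Tdp1-/- cells complemented with human TDP1, screened without camptothecin (DMSO vehicle only), 400 cells/well. Compounds pin-transferred, cells incubated at 37 °C for at least 48 hr. Growth read as ATP-dependent luminescence (CellTiter-Glo, 30 min at RT).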
HepG2 tox: qHTS for Inhibitors of TGF-b: Cytotox Counterscreen; HepG2 CAGA-GFP viability, ATP luminescence, 18 h; 410,000 compounds, 0.76% hits; AID 588856, 2011; Potency, µM (top dose mostly 46.1 µM), actives largely listed as cytotoxic
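HepG2 CAGA-GFP cells (1000/well, DMEM with 1% FBS) received compound, then TGF-beta at 500 pg/mL final, and were incubated 18 hours at 37 degrees C. Viability was read by CellTiter-Glo luminescence. Media-only wells were set as complete cell-killing and DMSO as no toxicity.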
IL-1B inflam inh: qHTS for Inhibitors of Inflammasome Signaling: IL-1-beta AlphaLISA Primary Screen; 360,000 compounds, 4.7% hits; activity change, % at 57.5 µM; THP-1 LPS/ATP IL-1B secretion, AlphaLISA, 16 h; hits give low values; AID 743279, 2014; in the data active = activity change below about -50%; inconclusive = mostly about -30% to -49%
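THP-1 cells pretreated 1 hr with compounds (up to 57.5 uM final), then stimulated with LPS (250 ng/mL final) plus ATP (1.25 mM final); secreted IL-1B measured by AlphaLISA after 16 hr, decreased signal indicating inhibition.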
TDP1 cell CPT: qHTS for Inhibitors of human tyrosyl-DNA phosphodiesterase 1 (TDP1): qHTS in cells in presence of CPT. chicken DT40 Tdp1-/-;hTDP1 cells + 20 nM CPT, ATP luminescence, 48 h. Potency, µM (doses to about 46.2 µM), most hits filed as inhibitors. 420,000 compounds, 12% hits. AID 686979, 2013; note: nearly all actives have a fitted effect of over 55% in size
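Chicken DT40 Tdp1-/- cells stably complemented with human TDP1 were seeded at 400 cells/well in medium containing 20 nM camptothecin, exposed to pin-transferred compounds, and grown at 37 °C for at least 48 hr. Viability was read as ATP luminescence.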
Hits are given with their value; – = inactive; ? = inconclusive; · = no result shown; [ ] = dose if it differs, or a comment. An excerpt weighted towards active compounds, which were near 19% of everything screened. Unless noted, calls come from the whole dose curve; as a rule, active = well fitted curve in the direction sought with a large enough effect; inconclusive = small, poorly fitted or top-dose-only effect, or another doubt; inactive = no such curve, though single readings can be large; an effect the other way counts as inactive or inconclusive.

SMILES	ASM inhibitor	TGFb inhibitor	DT40 TDP1 no CPT	HepG2 tox	IL-1B inflam inh	TDP1 cell CPT
O=C(Nc1cccc(S(=O)(=O)N2CCCCCC2)c1)C1CCN(C(=O)c2ccc(Cl)cc2)CC1	–	?	?	–	?	18.4µM
CCCOCc1cc(CN2CCN(c3cccc(Cl)c3)CC2)c(O)c2ncccc12	·	?	5.17µM	–	·	5.8µM
CCCNC(=O)C1(C)CCCN(C(=O)c2cc(F)ccc2C)C1 (configuration not stated)	·	–	–	–	–	–
CC1=NOC(=O)/C1=C\c1ccc(-c2ccc(Cl)cc2Cl)o1	–	–	11.6µM	–	-62.4	13µM
CCCCn1c(CCC)nc([N+](=O)[O-])c1Sc1ccc(Cl)cn1	–	–	?	–	?	18µM
C[C@@H]1CN([C@H](C)CO)C(=O)CCCn2cc(nn2)CO[C@H]1CN(C)C(=O)Nc1ccc2c(c1)OCCO2	·	–	–	–	–	–
Cc1cc(NC(=O)c2ccc(F)cc2)n(C)n1	–	–	–	–	–	–
O=C(Cc1cccs1)N/N=C/c1ccccc1	–	–	–	–	–	–
CCCc1nc(NCc2ccncc2)c2nnn(Cc3ccccc3F)c2n1	–	–	15µM	–	–	?
COc1cccc(C2C3=C(N=C4SCC(=O)N42)c2ccccc2CC3)c1OC (configuration not stated)	–	–	21µM	–	–	23µM
O=C1Cc2c(-c3ccccc3)cc(-c3cccc(Cl)c3)nc2-c2ccccc2N1	–	–	?	0.89µM	–	21µM
COc1ccc(-n2nc3c(N4CCCC(C(=O)NCc5ccc(C)cc5)C4)nnc(C)c3c2C)cc1 (configuration not stated)	·	–	3.26µM	–	·	4.61µM
O=C(NCc1cccc(Cl)c1)c1cccc(C(F)(F)F)c1	–	–	–	–	–	?
CCOC(=O)c1c(-c2ccccc2)oc2ccc(O)c(CN3CCOCC3)c12	–	–	23.1µM	–	–	23.1µM
NNC(=O)c1ccc(N2CCc3ccccc32)c([N+](=O)[O-])c1	–	–	?	–	–	–
c1ccc2c(Nc3nc(N4CCOCC4)c4ccccc4n3)cccc2c1	–	25µM	23µM	–	-109	13µM
CCN(CC)c1ccc(NC2=C(Cl)C(=O)c3ccccc3C2=O)cc1	–	?	13µM	–	-108	10µM
COc1cccc(C(=O)N(Cc2cc3cc4c(cc3nc2N(C)C)OCO4)CC2CCCO2)c1 (configuration not stated)	·	·	–	·	·	–[9.04 µM]
CCOC(=O)Cn1c(S(=O)(=O)Cc2ccc(Cl)cc2)nc(-c2ccccc2)c1-c1ccccc1	–	–	16.4µM	–	–	18.4µM
COc1ccc(-c2cccc(-c3cc(=O)oc4cc5c(cc34)OCO5)c2)cc1	–	–	?	–	–	?
O=C(Nc1ccc2oc(-c3cc(Br)ccc3Cl)nc2c1)c1cc2ccccc2o1	·	–	10µM	–	·	16µM
C=CCn1c(SCC(=O)Nc2cc(C)on2)nc2sc3c(c2c1=O)CCCC3	–	–	9.2µM	–	–	23µM
COc1ccc(/C=C(\NC(=O)c2ccc(C)cc2)C(=O)Nc2ccc(C(=O)O)cc2)cc1	–	–	–	–	–	–
C=CCn1c(SCC(=O)N(C(C)CC)C2CCS(=O)(=O)C2)nc2ccccc2c1=O (configuration not stated)	–	–	–	7.08µM	–	?
[O-]/C(=C(\C(=S)Nc1ccc(SC(F)F)cc1)[n+]1ccccc1)c1cc(Cl)ccc1Cl	–	–	16.4µM	–	–	16.4µM
SMILES	ASM inhibitor	TGFb inhibitor	DT40 TDP1 no CPT	HepG2 tox	IL-1B inflam inh	TDP1 cell CPT
C=C(C)Cn1c(SCC(=O)c2ccccc2)nc2sc3c(c2c1=O)CCCC3	·	–	?	–	·	–
CCC1(C)NC(c2ccc3c(c2)OCO3)=CC(c2ccccc2O)N1 (configuration not stated)	·	–	11µM	–	·	?
CC(OC(=O)CN1C(=O)NC2(CCCCC2C)C1=O)c1ccccc1 (configuration not stated)	–	–	–	–	–	–
Cc1ccc(CNC(=O)c2ccc3c(c2)nc(C)n3-c2cc(C)cc(C)c2)cc1	·	?	?	–	·	?
O=C1CC(c2ccccc2Cl)=NN(c2ncnc3ccccc23)C1=O	–	–	–	–	–	–
Cn1c(N)c(C(=O)COC(=O)c2ccc(OC(F)F)cc2)c(=O)n(C)c1=O	–	–	?	–	–	–
CC(C)(C)NC(=O)C1CCN(c2nc3ccccc3nc2C(F)(F)F)CC1	·	–	?	–	·	–
COc1ccc(NC(=O)c2cc(-c3ccccc3Cl)on2)cc1OC	–	–	–	–	–	–
COc1ccc(C(=O)Nc2cccc(NC(=O)c3cccs3)c2)cc1	–	–	?	–	?	?
CC1CN(CCCCOc2ccc(C(C)C)cc2)CC(C)O1 (configuration not stated)	–	–	–	–	–	?
CCc1cc(-c2[nH]ncc2-c2ccc3c(c2)OCO3)c(O)cc1O	?	?	11µM	–	-89	18µM
CC1CCCN(C(=O)CN(C)S(=O)(=O)c2cccc3nsnc23)C1 (configuration not stated)	–	–	–	–	–	–
Cc1cc(-c2cc(C(=O)Nc3ccccc3)on2)nc(NCC2CC2)n1	–	–	–	–	–	–
NC(Cc1ccccc1)c1csc(NC(=O)c2cccc(OC(F)(F)F)c2)n1 (configuration not stated)	·	?	7.31µM	–	·	7.31µM
CCNC(=O)C1(C)CCN(Cc2ccccc2C#N)C1 (configuration not stated)	·	–	–	–	–	–
COc1ccc(C(=O)/C=C/C(=O)N(CC(=O)NC2CCCCC2)Cc2ccc(F)cc2)c(O)c1	–	–	4.61µM	–	-98.2	5.17µM
O=C(Nc1ccc2c(c1)OCCO2)C(C1CC1)n1c(=O)c(-c2ccccc2)nc2ccccc21 (configuration not stated)	·	·	?	·	–	–
CCOc1ccccc1NC(=O)C(C)N1C(=O)c2ccccc2S1(=O)=O (configuration not stated)	–	–	–	–	–	–
CC1CC(C)CN(CC(O)COCc2ccccc2)C1 (configuration not stated)	–	–	–	–	–	–
COc1cccc(C2=NOC(C(=O)NCc3ccc(F)cc3)C2)c1 (configuration not stated)	–	–	18.4µM	–	–	11.6µM
